Bioassay records: PubChem BioAssay, several laboratories
MPTP inh = inhibitors of mitochondrial permeability transition pore | isolated mouse mitochondria, Ca2+ swelling absorbance, 30 min | inhibition, % at 10 µM | 1.4% of 360,000 active | AID 602449;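 active means inhibition of 50% or more, scaled per plate between neutral and stimulator controls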
Calb FLC = C. albicans growth modulation with fluconazole; C. albicans CaCi-2 (fluconazole-resistant clinical isolate) + fluconazole, Alamar Blue growth, 48 h; growth inhibition, % (concentration not given with the values); 0.57% of 300,000 active; AID 1979;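 active means growth inhibition above about 58% in most replicates, limit read from the data, passing the limit was not always enough; inconclusive means exactly half the replicates above a set limit; inactive means most replicates below a set limit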;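 further: all wells also contain fluconazole at 8 µg/ml as a sub-toxic cotreatment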
CSC inhib = cancer stem cell inhibition; cancer stem cell-like cells viability, luminescence; inhibition, % at 7.5 µM; 1.1% of 300,000 active; AID 2717; in the data active means inhibition above about 75%; inconclusive means no clear call, values can overlap the other calls; tested in HMLE shEcad cells
Beta cell apopt = beta cell apoptosis inhibition; INS-1E cytokine-induced death, ATP luminescence, 48 h; percent of positive-control rescue, neutral wells zero; protection from apoptosis, % (concentration not given with the values); 0.8% of 300,000 active;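 active means Every replicate reaches about 75%, or at least half do and their mean reaches it too, limit read from the data; inconclusive means At least half of replicates reach the limit but their mean does not; inactive means Under half of replicates reach the limit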;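 further: higher means more ATP so stronger rescue from cytokine killing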
Mdm2 MdmX PPI = human Mdm2/MdmX binding inhibition; SaOS-2 split-luciferase Mdm2/MdmX complementation, luminescence; 3% of 330,000 active; inhibition, % at 8 µM; O15151+Q00987; AID 485346;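 active means inhibition of at least 50% at 8 µM in the primary screen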
Target sequence (O15151 whole entry, looked up): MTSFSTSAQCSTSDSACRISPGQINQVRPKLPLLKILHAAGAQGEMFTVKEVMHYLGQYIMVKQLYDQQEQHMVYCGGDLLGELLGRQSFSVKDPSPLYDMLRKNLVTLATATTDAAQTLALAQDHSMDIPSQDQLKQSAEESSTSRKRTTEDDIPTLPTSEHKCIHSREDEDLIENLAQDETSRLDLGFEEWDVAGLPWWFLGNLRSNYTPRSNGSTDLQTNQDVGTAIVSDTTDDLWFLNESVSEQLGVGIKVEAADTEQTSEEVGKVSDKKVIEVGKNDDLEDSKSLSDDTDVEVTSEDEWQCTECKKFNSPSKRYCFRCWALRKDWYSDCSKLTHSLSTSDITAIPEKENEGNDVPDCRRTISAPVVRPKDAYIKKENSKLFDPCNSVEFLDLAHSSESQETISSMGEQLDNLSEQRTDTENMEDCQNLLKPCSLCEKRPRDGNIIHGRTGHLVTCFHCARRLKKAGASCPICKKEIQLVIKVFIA
Target sequence (Q00987 whole entry, looked up): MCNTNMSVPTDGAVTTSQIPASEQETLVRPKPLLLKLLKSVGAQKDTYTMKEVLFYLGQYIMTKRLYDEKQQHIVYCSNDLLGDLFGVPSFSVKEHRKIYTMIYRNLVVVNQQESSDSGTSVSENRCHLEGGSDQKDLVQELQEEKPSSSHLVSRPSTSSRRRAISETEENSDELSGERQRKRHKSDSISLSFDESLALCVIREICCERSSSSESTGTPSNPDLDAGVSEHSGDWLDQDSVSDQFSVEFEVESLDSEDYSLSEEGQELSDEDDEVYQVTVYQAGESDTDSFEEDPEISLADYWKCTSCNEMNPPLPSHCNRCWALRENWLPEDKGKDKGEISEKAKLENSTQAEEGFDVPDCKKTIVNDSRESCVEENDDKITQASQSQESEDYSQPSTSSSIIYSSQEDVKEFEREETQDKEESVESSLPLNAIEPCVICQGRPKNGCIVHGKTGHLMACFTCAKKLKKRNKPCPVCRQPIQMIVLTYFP
SKKanGAS inh = blocks kanamycin growth of S. pyogenes SKKanGAS strain; BacTiter-Glo, 6 h; inhibition, % at 7.5 µM; 1.3% of 300,000 active; AID 1662;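 active means mean replicate score, as percent of positive control median, at least 50; inconclusive means mean below 50 but one replicate at or above 50; inactive means mean and every replicate below 50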;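 further: strain carries kanamycin resistance gene driven by streptokinase promoter and grows in 40 µg/ml kanamycin; loss of luminescence reflects streptokinase promoter inhibition or plain growth inhibition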
Mdm2-MdmX conf = confirmation of human Mdm2/MdmX interaction inhibitors; Mdm2-MdmX binding, luminescent assay; inhibition, % at 8 µM; shares compounds with Mdm2 MdmX PPI; 55% of 10,000 active; AID 489028; in the data active means inhibition above about 40%
FLuc counter = inhibits full-length luciferase, flagging false Mdm2/MdmX hits; SaOS-2 full-length luciferase counterscreen, luminescence; shares compounds with Mdm2 MdmX PPI; 77% of 6,200 active; AID 504607; inhibition, % at 8 µM;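 active means mean inhibition at 8 µM reaching about 37%, which flags the compound as non-specific, limit read from the data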;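 further: p53-null SaOS-2 cells with luciferase driven by a doxycycline-inducible promoter; compound on cells about two nights before reading with doxycycline added after day one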
Numbers stand for hits; - = inactive; ? = inconclusive; . = no result shown. The list is not random: actives were taken first. Their share in the collection is about 5.4%.

SMILES	MPTP inh	Calb FLC	CSC inhib	Beta cell apopt	Mdm2 MdmX PPI	SKKanGAS inh	Mdm2-MdmX conf	FLuc counter
Cc1cccc(NC(=O)CCCCC(=O)Nc2cccc(C)c2)c1	-	-	-	-	-	-	.	.
C/C(=N\NC(=O)c1cccc(F)c1)c1ccc(Br)s1	-	-	-	-	71.8	-	49.4	44.2
COc1cc(/C=C/C(=O)Nc2ccc(C)cc2)cc(OC)c1OC	-	-	-	-	-	-	.	.
CC(=O)S[C@@H]1CC2=CC(=O)CC[C@]2(C)[C@H]2CC[C@@]3(C)[C@@H](CC[C@@]34CCC(=O)O4)[C@H]12	-	.	-	-	57	-	-	.
COc1ccc2nc(C)cc(Sc3nc4ccccc4s3)c2c1	-	-	-	-	77.7	-	-	.
Cc1cc(C)n(-c2nc(NC(C)C)nc(NC(C)C)n2)n1	-	-	-	-	-	-	.	.
Cc1ccc(S(=O)(=O)N2CCN(S(=O)(=O)c3c(C)n[nH]c3C)CC2)cc1C	-	.	-	-	-	.	.	.
COc1cc(-c2noc(C)c2C(=O)NCCc2c[nH]c3ccccc23)cc(OC)c1OC	-	-	-	-	-	-	.	.
C=CCn1c(O)c(N=NC(=O)OCC)c2ccccc21	-	-	-	-	-	-	.	.
CCOC(=O)CSC1=C(C#N)C(c2ccc(Cl)cc2)CC(=O)N1 (stereo unspecified)	-	-	-	-	-	-	.	.
Clc1ccc(NC2=NCCC2)cc1Cl	-	-	-	-	-	-	.	.
Cc1nc(Sc2ccc(Br)cc2)c(C#N)c(C)c1[N+](=O)[O-]	-	-	83.5	-	52.9	-	-	.
O=C(c1ccc(C#CC2(O)CCCCC2)cc1)N1CCN(C(c2ccccc2)c2ccccc2)CC1	-	-	77	-	57	-	-	.
C=CCN(C(=O)c1csnn1)C(C(=O)NC1CCCC1)c1cccs1 (stereo unspecified)	-	-	-	-	-	-	.	.
O=C(NCC1CCCO1)c1cc2c([nH]c3ccccc32)c(-c2cccc(Br)c2)n1 (stereo unspecified)	-	-	-	-	62	-	-	63
CCOC(=O)Cn1c2ccc(OC)cc2c2nc3ccccc3nc21	-	-	-	.	70.4	-	-	.
COc1cccc(C(=O)Nc2ccc3[nH]ncc3c2)c1OC	-	-	-	-	-	-	.	.
Cc1ccccc1/C=C1\Sc2ccc(C(=O)N3CCN(c4ccccn4)CC3)cc2N(C)C1=O	-	-	-	-	-	?	.	.
CC(C)(C)NC(=O)C[C@H]1C[C@H](C(=O)N2CCCCC2)[C@@]2(CCc3ccccc3)c3[nH]c4ccc(Cl)cc4c3CCN2C1=O	-	.	.	.	51.8	.	-	73.2
Cc1ccc(N(CC(=O)NN=C2CCN(C)CC2)S(=O)(=O)c2ccccc2)c(C)c1	-	-	-	-	-	-	.	.
Cc1ccccc1-c1nc(C(=O)NCC2CCCO2)cc2c1[nH]c1ccccc12 (stereo unspecified)	-	-	-	-	57	-	-	.
c1ccc(Nc2nc(N3CCCCC3)nc(N3CCNCC3)n2)cc1	-	-	-	-	62	-	-	.
COc1ccc(/C=N\NC(=O)c2ccccc2Cl)cc1COc1c(F)c(F)c(F)c(F)c1F	-	-	-	-	56	-	-	.
CN(C)c1ccc(P(=O)(OC2CCCCC2)C(Nc2ccccc2)c2cccnc2)cc1 (stereo unspecified)	-	-	-	-	-	-	.	.
CCCCN(CC)CCNC(=S)Nc1ccc2nc(N3CCN(C)CC3)cc(C)c2c1	-	-	-	-	66.7	-	44.7	74.7
SMILES	MPTP inh	Calb FLC	CSC inhib	Beta cell apopt	Mdm2 MdmX PPI	SKKanGAS inh	Mdm2-MdmX conf	FLuc counter
COc1cc(/C=C2\SC(=Nc3ccc(O)cc3)NC2=O)cc(OC)c1OC	.	-	-	-	52	-	65	-
Cc1ccc(S(=O)(=O)N2CCN(c3ccc(C(F)(F)F)cc3[N+](=O)[O-])CC2)cc1	-	-	.	.	-	-	.	.
Cc1ccc(-c2ccc(/C=N\NC(=O)c3cc4c(ccc5ccccc54)o3)o2)cc1[N+](=O)[O-]	-	-	-	-	94	-	-	.
COc1cc(OC)cc(-c2c(-c3ccc(F)cc3)c3cc(-c4cnc(OC)nc4)ccc3n2C)c1	-	.	-	-	56.6	.	53.8	41.8
S=c1[nH]cc(-c2ccc(Cl)cc2)n1Cc1ccccc1	-	-	-	-	-	-	.	.
CCOc1cc(C(=S)N2CCCC2)ccc1O	-	-	-	-	-	-	.	.
O=C(O)/C=C/C(=O)Nc1ccc(OC(F)(F)Cl)cc1	-	-	-	-	-	-	.	.
COc1cc2c(cc1NC(=O)Cc1ccc(C)cc1)oc1ccccc12	-	-	-	-	-	-	.	.
FC(F)(F)c1cc(-c2ccccn2)nc2cc(-c3ccccc3)nn12	-	-	-	-	-	-	.	.
CCOc1ccc(C(=O)Nc2cc(-c3nc4ccccc4[nH]3)ccc2Cl)cc1[N+](=O)[O-]	-	-	?	-	93	-	-	.
Cc1cc(C)c2oc(-c3ccc(C)c(NC(=S)NC(=O)c4cccs4)c3)nc2c1	-	-	.	-	77.2	-	-	.
Clc1ccccc1C1CC(c2ccccc2)=Nc2ccccc2N1 (stereo unspecified)	-	-	-	.	-	-	.	.
COc1cc(/C=N/NC(=O)c2sc3nc(C)cc(C)c3c2N)ccc1O	-	-	-	-	73	-	52	64
O=S(=O)(c1ccccc1)N1CCN(C(=S)Nc2ccc(F)cc2)CC1	-	-	-	.	-	-	.	.
CCc1ccc2nc(N(CCCN(C)C)C(=O)c3ccc(S(=O)(=O)N(C)C4CCCCC4)cc3)sc2c1	-	-	-	-	65.9	-	47.6	55.8
COC(=O)c1cccc(CSc2nc3ccccc3[nH]2)c1	-	-	-	-	-	-	.	.
COc1ccc(C2C3=C(CC(C)(C)CC3=O)Nc3nc(C)nn32)cc1OC (stereo unspecified)	-	-	-	-	-	-	.	.
Cc1cccc(N=Nc2ccc(O)c3ncccc23)c1	-	-	99	88	73	92	89	-
Cc1nc(/C(N)=N/OC(=O)c2c(-c3ccccc3Cl)noc2C)cs1	-	-	-	-	93	-	76	96
COc1ccc(CC(=O)Nc2cccc(-c3nnc(-c4ccccc4)o3)c2)cc1OC	-	-	.	.	.	-	.	.
O=C(CCC(=O)OCc1ccc(Br)cc1)Nc1ccccc1	-	-	-	-	-	-	.	.
O=C(CC1C(=O)NCCN1Cc1cccc(F)c1F)NC1CCCCCC1 (stereo unspecified)	-	-	-	-	-	-	.	.
O=C(CCl)Nc1cccc(-c2cnc3ccccc3n2)c1	-	-	-	-	97	-	99	55
COc1ccc(NC(=O)NCc2ccc(Cl)cc2)cc1	-	-	-	-	-	.	.	.
O=C(c1cccc(Cl)c1)N1CCC(=O)N(C(COCc2ccccc2)Cc2ccccc2)CC1 (stereo unspecified)	-	-	-	-	-	-	.	.
